The campaign covered roughly 310,000 compounds. About 18,000 (5.8%) were called active. Another 22% or so got no clear call; they are omitted. The call rests on the fitted dose curve; in most records, active means well fitted inhibition curve with a large enough effect; inconclusive means small, poorly fitted or top-dose-only effect, or another doubt; inactive means no such curve, though single readings can be large or run the other way. The list comes from a sample in which actives are over-represented; it also holds similar structures and randomly drawn compounds.
assay: Primary qHTS for delayed death inhibitors of the malarial parasite plastid, 48 hour incubation; conditions: P. falciparum luciferase growth in erythrocytes; series mostly up to 28.7 µM; activity change, negative = inhibition: at the top concentration
Outline: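 Luminescence readout; reporter = integrated firefly luciferase in P. falciparum. RBC culture at 2% hematocrit, 0.1% parasitemia final, 37 C/5% CO2; decreased signal taken as growth inhibition.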
On the % scale 0 is the no-effect control and ±100 the full control effect; potency means the concentration at half of the fitted maximal effect.

Structure (SMILES) | activity change, negative = inhibition | Potency
O=C(COc1cccc(Cl)c1)NCc1ccccc1 | 10.5% (inactive) | –
NC(=O)Nc1cccc(C(F)(F)F)c1 | 25.6% (inactive) | –
C#CCOCCOCCOCCNc1nc(N2CCN(C(=O)CCCCCCCCCCNC(=O)[C@H]([C@@H](C)CC)n3cc(CCCCN=C(N)N)nn3)CC2)nc(N2CCN(C(=O)CCCCCCCCCCNC(=O)[C@H](CO)n3cc(CCCSC)nn3)CC2)n1 | – | 0.329 µM (active)
Cc1ccc(NC(=O)CN2CCc3ccccc3C2)cc1C | 8.17% (inactive) | –
CCN1CCN(c2ccc([N+](=O)[O-])cc2C#N)CC1 | – | 4.15 µM (active)
CCOC(=O)Cn1c(SC)nc2sc3c(c2c1=O)CC(C)(C)OC3 | 0.338% (inactive) | –
CCSc1nc2sc3c(c2c(=O)n1-c1ccc(C)cc1)CCN(C)C3 | – | 2.62 µM (active)
CC(C)C(c1nnnn1Cc1ccccc1)N1CCC(C(N)=O)CC1 (stereo not drawn) | -13% (inactive) | –
Cc1ccc(NC(=O)CN2CCC3(O)CCCCC3C2c2ccc3c(c2)OCO3)c(C)c1 (stereo not drawn) | – | 10.4 µM (active)
CCC(C(=O)NC1CCCC1)N(C(=O)Cn1nnc(-c2ccc(C)o2)n1)c1ccc(OC)c(OC)c1 (stereo not drawn) | – | 10.4 µM (active)
NC(=O)COC(=O)c1ccc2c(c1)C(=O)N(Cc1ccco1)C2=O | 13.7% (inactive) | –
S=C(NCCc1ccccc1)Nc1ccccc1 | 16.9% (inactive) | –
Cc1ccc(Cn2c(SCC(=O)N/N=C/c3ccccc3OCC(=O)O)nc3ccccc32)cc1 | 7.08% (inactive) | –
CN(CC(=O)Nc1ccc(Cl)cc1)CC(=O)Nc1cccc2ccccc12 | 12.5% (inactive) | –
COC(=O)C1=C(c2c(C)noc2C)C[C@@H]2CC[C@H]1N2C(=O)NCc1ccc2c(c1)OCO2 | -0.217% (inactive) | –
COc1ccccc1NC(=O)COC(=O)c1ccccc1SCC(=O)N1CCCC1 | 4.59% (inactive) | –
Cc1ccc(S(=O)(=O)N(CCCN(C)C)Cc2ccc3c(c2)OCO3)cc1 | 8% (inactive) | –
CCC(C)NC(=O)C1c2ccccc2C(=O)N1Cc1ccccc1 (stereo not drawn) | -1.99% (inactive) | –
CN(c1ccccc1)S(=O)(=O)c1cccc(C(=O)NNC(=O)c2ccncc2)c1 | -4.87% (inactive) | –
O=C(CSc1nnc(-c2cccs2)n1-c1ccccc1)N1CCN(C(=O)c2ccco2)CC1 | -13.2% (inactive) | –
O=C(O)CCC(=O)Nc1ccc(OCC2CCCO2)cc1 (stereo not drawn) | -4.69% (inactive) | –
COC(=O)C(NC(=O)c1ccc(OC)cc1)(Nc1ncc(S(=O)(=O)c2ccc([N+](=O)[O-])cc2)s1)C(F)(F)F (stereo not drawn) | – | 8.28 µM (active)

Structure (SMILES) | activity change, negative = inhibition | Potency
Cc1ccc(CN(CC(=O)NC2CCCCC2)C(=O)c2csnn2)cc1 | 18.1% (inactive) | –
COCCOC(=O)C1=C(C)NC(=O)NC1c1cc2c(cc1Br)OCO2 (stereo not drawn) | -13.4% (inactive) | –
CCNC(=S)Nc1cccc(Cl)c1C | -16.4% (inactive) | –
O=C(CN1CCN(S(=O)(=O)c2ccc(Cl)s2)CC1)N1CCCCC1 | -8.33% (inactive) | –
C=CCNC(=S)N/N=C/c1ccc(OCc2ccccc2)cc1 | -2.98% (inactive) | –
COc1ccc(C(=O)Nc2ccnn2C2CCN(Cc3ccncc3)CC2)cc1 | 24.7% (inactive) | –
Cc1occc1-c1nnc(SCC(=O)NC2(C#N)CCCC2)n1C | 1.05% (inactive) | –
O=C(NCCc1ccccc1)c1ccc2c(c1)N(Cc1ccccc1)CCS2 | -14.5% (inactive) | –
Fc1ccc(Cn2nnnc2C(c2cccs2)N2CCCCCC2)cc1 (stereo not drawn) | – | 13.1 µM (active)
O=C(c1ccccc1-c1ccccc1)N1CCOCC1 | 9.71% (inactive) | –
COc1ccc(NC(=O)NCc2ccc3c(c2)OCO3)c(OC)c1 | 1.8% (inactive) | –
CSc1ccc(CCNC(=O)CS(=O)(=O)Cc2nc(-c3ccccc3F)oc2C)cc1 | 4.97% (inactive) | –
CCC(C)(C)NC(=O)C(c1ccccn1)N(C(=O)c1csnn1)c1ccccc1 (stereo not drawn) | 1.07% (inactive) | –
CN(C(=O)CN1C(=O)NC(C)(CCc2ccccc2)C1=O)c1ccccc1 (stereo not drawn) | -15.5% (inactive) | –
O=S1(=O)N=C(N(CCO)/N=C/c2ccccc2F)c2ccccc21 | -23.1% (inactive) | –
O=C(N/C(=C\c1ccc([N+](=O)[O-])cc1)C(=O)N1CCOCC1)c1cccc(Br)c1 | -5.24% (inactive) | –
COc1ccc(-c2cc(C(=O)NC(Cc3c[nH]c4ccccc34)C(=O)O)c(C)o2)cc1OC (stereo not drawn) | 36.3% (inactive) | –
CCCn1nnnc1NCc1ccc(OC)cc1 | 54.3% (inactive) | –
O=C(COC(=O)c1cc(S(=O)(=O)N2CCOCC2)ccc1Cl)NCCc1ccccc1 | 15.4% (inactive) | –
COc1ccc(-n2c(=S)[nH]c3sc4c(c3c2=O)CCc2ccccc2-4)cc1 | -0.883% (inactive) | –
CCOc1ccc(N2C(=O)CC(N(O)c3ccccc3)C2=O)cc1 (stereo not drawn) | 59.6% (inactive) | –
Cc1ccc(NC(=O)c2nc[nH]c2C(=O)N[C@@H](CCCCNC(=O)OC(C)(C)C)C(=O)OC(C)(C)C)cc1 | – | 13.1 µM (active)

Structure (SMILES) | activity change, negative = inhibition | Potency
O=C(NCc1ccncc1)C(=O)NCC1OCCN1S(=O)(=O)c1ccc(Br)cc1 (stereo not drawn) | 9.05% (inactive) | –
COc1ccc(-n2c(C)cc(C(=O)CN3C(=O)NC4(CCc5ccccc54)C3=O)c2C)cc1 (stereo not drawn) | – | 4.15 µM (active)
CCCn1c(N)c(C(=O)CSc2nnc(-c3cccnc3)n2-c2ccc(C)cc2C)c(=O)[nH]c1=O | – | 9.28 µM (active)
O=C(CSc1nc2ccccc2c(=O)n1CCCO)NC1CC1 | 15.6% (inactive) | –
NC(=O)C1CCN(C(=O)c2ccc(F)c(S(=O)(=O)N3CCOCC3)c2)CC1 | 5% (inactive) | –
CC(=O)NS(=O)(=O)c1ccc2c(c1)Cc1cc(S(=O)(=O)NC(C)=O)ccc1-2 | 20.5% (inactive) | –
COc1cccc(NC(=O)COC(=O)/C=C/c2ccco2)c1 | 23.3% (inactive) | –
O=C(NCC(c1ccco1)N1CCc2ccccc2C1)c1ccccc1Cl (stereo not drawn) | -23.2% (inactive) | –
OCC1(Cc2ccccc2C(F)(F)F)CCN(Cc2cccc3cnccc23)CC1 | – | 11.7 µM (active)
COc1cccc2cc(C(=O)NCc3ccc(C)cc3)c(=N)oc12 | 2.8% (inactive) | –
COc1ccccc1-c1nc(SC)n[nH]1 | 40.5% (inactive) | –
Cc1ccc(C2=NN(C(=O)CSc3nc(N)cc(N)n3)C(c3ccco3)C2)cc1 (stereo not drawn) | 5.49% (inactive) | –
COC/C=C/C1=CC2=CC(=O)C(C)(OC(=O)CCC(=O)OC)C(=O)C2=CO1 (stereo not drawn) | 36.7% (inactive) | –
O=C(NCc1ccccc1)C1CCCN(S(=O)(=O)c2cccs2)C1 (stereo not drawn) | 14.9% (inactive) | –
CC1(C)Cc2cccc(OCC(=O)NCc3ccccc3)c2O1 | 4.57% (inactive) | –
COc1ccccc1-n1c(SCC(=O)O)nc2sc3c(c2c1=O)CCC3 | -4.58% (inactive) | –
CCOc1ccc(N2C(=O)CC(N(CCc3ccc(OC)c(OC)c3)C(=S)Nc3ccccc3)C2=O)cc1 (stereo not drawn) | – | 10.4 µM (active)
O=C(CSc1ccc2nnc(-c3ccccc3)n2n1)N1CCCc2ccccc21 | – | 13.1 µM (active)
Cc1ccc(C(=O)Nc2nnc(C3=COCCO3)o2)cc1C | -24.4% (inactive) | –
CCc1ccc(C(=O)N2CCN(S(=O)(=O)c3sc(C(=O)O)c(C)c3C(=O)O)CC2)cc1 | -11.1% (inactive) | –
O=C(O)c1ccc(OCC2CCCO2)cc1 (stereo not drawn) | 10% (inactive) | –
CCc1nc(SCC(=O)Nc2ccccc2OC)n[nH]1 | 29.7% (inactive) | –

Structure (SMILES) | activity change, negative = inhibition | Potency
CC(NC(=O)c1cc(=O)[nH]c2ccccc12)c1ccc(F)cc1F (stereo not drawn) | -8.85% (inactive) | –
COC(=O)c1nc2n(n1)C(c1ccc([N+](=O)[O-])cc1)C(C(=O)Nc1ccc(Cl)cc1)=C(C)N2 (stereo not drawn) | – | 1.65 µM (active)
CN(C)S(=O)(=O)c1ccc(C(=O)NCC2(N3CCOCC3)CCCCC2)cc1 | -19.4% (inactive) | –
O=C(NCC1CCCO1)c1ccc(S(=O)(=O)Nc2ccc(F)cc2)cc1 (stereo not drawn) | 6.48% (inactive) | –
COC(=O)c1cc(OC)ccc1-c1ccc(OC)cc1 | -17.5% (inactive) | –
CCOC(=O)N1CCN(C(=O)c2ccc(S(=O)(=O)c3ccc(C)cc3)c(NC(C)=O)c2)CC1 | -6.92% (inactive) | –
O=C(NC(Cc1ccccc1)C(=O)N1CCCC(C(F)(F)F)C1)c1ccccc1 (stereo not drawn) | -0.11% (inactive) | –
COc1ccc(C2CC(c3ccccc3)=NN2C(=O)CSc2nccc(=O)[nH]2)cc1 (stereo not drawn) | 3.53% (inactive) | –
Cc1c(C(=O)NC2CCCCC2)oc2ccccc12 | 71.4% (inactive) | –
O=C(NNc1ccccc1Cl)C(O)(c1cccc(C(F)(F)F)c1)c1cccc(C(F)(F)F)c1 | – | 3.29 µM (active)
CC(OC(=O)c1cc2ccccc2o1)C(=O)Nc1ccc(N2CCOCC2)cc1 (stereo not drawn) | -9.79% (inactive) | –
O=C(COC(=O)c1ccc2ncsc2c1)Nc1ccc(Cl)cc1 | 47.1% (inactive) | –
O=C(NC1CCC(O)CC1)c1ccccc1OCc1ccc(F)cc1 (stereo not drawn) | -10.5% (inactive) | –
Cc1ccc(/C=N/NC(=O)CN2CCN(Cc3ccccc3)CC2)s1 | 51% (inactive) | –
COc1ccccc1-c1n[nH]c2c1[C@H](C)CC[C@H]2C(C)C | 48.4% (inactive) | –
O=C1N/C(=C/c2cccs2)C(=O)N1Cc1ccc(F)cc1 | -9.77% (inactive) | –
CC1CCCN(S(=O)(=O)c2ccc(N(C(=O)c3cnccn3)C(C(=O)NC3CCCCC3)c3cccs3)cc2)C1 (stereo not drawn) | – | 11.7 µM (active)
COCCCNC(=O)C1CC(=O)N(CCc2ccc(F)cc2)C1 (stereo not drawn) | 34.4% (inactive) | –
Cc1ccc(C)c(NS(=O)(=O)c2c(C)[nH]c(C)c2C(=O)N2CCCCC2)c1 | -9.06% (inactive) | –
O=C(NC(=O)c1ccccc1)Nc1ccccc1O | -2.78% [at 0.00184 µM] (inactive) | –
Cc1cccc(NC(=O)C(C)SCc2ccccc2)c1 (stereo not drawn) | 16.4% (inactive) | –
COC(=O)C1=C(c2ccc(C(C)=O)cc2)C[C@@H]2CC[C@H]1N2C(=O)NCCNC(C)=O | 37.2% (inactive) | –

Structure (SMILES) | activity change, negative = inhibition | Potency
CC(=O)N/C(=C\c1ccccc1)C(=O)OC(C)C(=O)N(C)c1ccccc1 (stereo not drawn) | -7.82% (inactive) | –
COc1ccc(CNC(=O)CSc2n[nH]c(N)n2)cc1OC | 33.8% (inactive) | –
O=S(=O)(Nc1cccc(-c2ccc(N3CCOCC3)nn2)c1)c1ccc(Cl)c(Cl)c1 | 1.25% (inactive) | –
COc1ccc(NC(=O)C2=CC(c3ccc(OC)c(OC)c3)=NS(=O)(=O)N2C)cc1 | – | 14.7 µM (active)
Cc1csc2nc(O)c(C(=O)NCCN3CCOCC3)c(=O)n12 | -13.4% (inactive) | –
CC1=CC(C)(C)Nc2ccc(OC(=O)CN3C(=O)C4CCCCC4C3=O)cc21 (stereo not drawn) | – | 10.4 µM (active)
CCOc1ccc2cc(C#N)c(SCC(=O)OC)nc2c1 | 202% (inactive) | –
CCOC(=O)C1CCN(C(=O)c2oc3ccc(S(=O)(=O)N4CCCCCC4)cc3c2C)CC1 | – | 11.7 µM (active)
CCOC(CNC(=O)C(=O)NCC(c1ccco1)N1CCN(c2ccc(OC)cc2)CC1)OCC (stereo not drawn) | 3.86% (inactive) | –
CCN1C(=O)[C@H]2[C@@H](c3ccc(-c4ccc(F)cc4)cc3)N[C@@](Cc3ccccc3)(C(=O)OC)[C@H]2C1=O | – | 4.65 µM (active)
CCN(CC)c1ccc(NC(=O)CN2C(=O)NC3(CCc4ccccc43)C2=O)cc1 (stereo not drawn) | -23.1% (inactive) | –
O=C(NCC(c1cccnc1)N1CCN(c2ccccc2)CC1)Oc1ccccc1 (stereo not drawn) | – | 13.1 µM (active)
C/C(=N\NC(=O)c1cccc([N+](=O)[O-])c1)c1cccnc1 | 40.6% (inactive) | –
O=S(=O)(c1ccc(F)cc1)N1CCN(C(=S)NCc2ccco2)CC1 | – | 1.47 µM (active)
Cc1ccc(Nc2nnc(SCC(=O)c3cc4ccccc4o3)s2)cc1C | 67.4% (inactive) | –
CC(=O)c1ccc(NC(=O)N[C@@H](Cc2ccccc2)C(=O)O)cc1 | -11.8% (inactive) | –
O=[N+]([O-])c1ccc(N=Cc2c(O)ccc3ccccc23)cc1 | 15.8% (inactive) | –
COc1ccc(C(=O)NNC(=O)c2cc(C)[nH]n2)cc1 | 37.1% (inactive) | –
C#CCOCCOCCOCCNc1nc(N2CCN(C(=O)CCCCCCCCCCNC(=O)[C@H](CCCCN)n3cc(C)nn3)CC2)nc(N2CCN(C(=O)CCCCCCCCCCNC(=O)[C@H](CO)n3cc(CCCSC)nn3)CC2)n1 | – | 0.586 µM (active)
Cc1ccc(NC(=O)C2CCCN2C(=O)OCc2ccccc2)cc1C (stereo not drawn) | -6.37% (inactive) | –

— PubChem BioAssay AID504832 (National Center for Advancing Translational Sciences (NCATS), 2011)
